From PubChem BioAssay AID2544 (Sanford-Burnham Center for Chemical Genomics, 2010)
Screen size: about 330,000 compounds; about 390 (0.12%) were called active.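 How the source made its calls: active means inhibition reaching a set limit with compound at 10 µM in the primary screen (cut at about 35% in these data); inactive means the rest.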 This excerpt belongs to a sample that is enriched for actives.

Molecular target: Intestinal-type alkaline phosphatase (Homo sapiens) (UniProt P09923)
Assay: blockers of intestinal alkaline phosphatase activity – biochemical, luminescence, uHTS, primary screen (AID 2544);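 further: plate controls were DMSO wells with enzyme for no effect and no-enzyme buffer wells for full effect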
Details: purified IAP, CDP-Star luminescence, 30 min; at 10 µM; stronger effect = higher value

Chain of Intestinal-type alkaline phosphatase (Homo sapiens) (P09923 whole entry, looked up): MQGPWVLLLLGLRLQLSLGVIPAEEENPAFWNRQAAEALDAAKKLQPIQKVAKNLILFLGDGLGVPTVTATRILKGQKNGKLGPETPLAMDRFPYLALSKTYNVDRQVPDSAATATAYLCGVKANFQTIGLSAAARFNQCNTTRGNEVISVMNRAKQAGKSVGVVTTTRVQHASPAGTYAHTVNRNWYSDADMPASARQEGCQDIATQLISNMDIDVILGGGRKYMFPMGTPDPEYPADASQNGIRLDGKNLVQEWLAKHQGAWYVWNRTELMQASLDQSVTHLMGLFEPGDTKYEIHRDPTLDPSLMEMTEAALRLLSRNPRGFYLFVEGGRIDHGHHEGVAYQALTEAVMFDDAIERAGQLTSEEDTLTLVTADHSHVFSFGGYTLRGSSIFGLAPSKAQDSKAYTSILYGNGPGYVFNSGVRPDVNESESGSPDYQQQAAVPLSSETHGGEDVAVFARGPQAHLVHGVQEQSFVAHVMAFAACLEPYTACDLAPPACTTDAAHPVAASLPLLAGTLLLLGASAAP

inhibition, active:
c1ccc(CSCCc2ccncc2)cc1 39.6%, CCC(C)C(=O)Nc1ccccc1N1CCN(c2ccc(F)cc2)CC1 (stereo not given) 42.4%, Cn1c(=O)c2sccc2n(Cc2ccc(Br)cc2)c1=O 38.1%, Cc1ccc2c(c1)nnc1nnc(SCC(=O)O)n12 36.1%, O=C(NCCN1CCOCC1)[C@H](Cc1ccccc1)N1C(=O)c2ccccc2C1=O 41.1%, COCCSc1nnc(NC(=O)CCS(=O)(=O)Cc2ccccc2)s1 35.1%

inhibition, inactive:
Cc1c(C(=O)NNC(=O)c2ccncc2)oc2ccccc12 -50.2%, Cc1cc(C)c2c(n1)sc1c(=O)n(-c3ccccc3)c(=O)[nH]c12 5.6%, CS(=O)(=O)c1sc(C(=O)NC(=S)Nc2ccc(OC(F)(F)F)cc2)c2c1C=CCC2 -34.5%, CCOC(=O)c1[nH]cnc1C(=O)NC1CCCCC1 -28.7%, Cc1ccc(CNC(=O)c2cc(-c3ccccc3C)n(CC3CC(c4cccc([N+](=O)[O-])c4)=NO3)n2)cc1 (stereo not given) 17%, CC1(C)OC(=O)C(=CNC(CO)C(=O)O)C(=O)O1 (stereo not given) 4.1%, FC(F)(F)c1ccnc(Oc2ccc(C3=NCCS3)cc2)c1 10.4%, N#Cc1c(-c2ccc(F)cc2)cc(C2CC2)nc1SCC(=O)c1cccs1 10.2%, CCOc1ccccc1NC(=S)N1CCN(c2cccc(C)c2C)CC1 -5.2%, CN(C(=O)CSc1cccc[n+]1[O-])C1CCCCC1 2.3%, CC(=O)c1ccc(S(=O)(=O)Nc2ccc(-c3ccc4nncn4n3)cc2)cc1 -1.5%, Cc1ccc(N=C2SCCCN2C(=O)c2cccc(N3C(=O)CCC3=O)c2)cc1Cl -21.5%, O=C1N(c2ccc(Cl)cc2)C(c2ccc(Cl)cc2)N2CCCN12 (stereo not given) 0.2%, CCC(=O)c1ccc(OCC(=O)OCC(=O)NC2CCCCCC2)cc1 8.3%, NC(N)=Nc1nc2ccc(Br)cc2c(=O)[nH]1 -7.7%, O=C(CCN1C(=O)c2ccccc2C1=O)NCCN1CCOCC1 -14.9%, COc1ccc(/C=C2\N=C3CCCN3C2=O)cc1 7.3%, CN1CCN(CC(=O)C23CC4CC(CC(C4)C2)C3)CC1 4.5%, CN(Cc1ccccc1Cl)C(=O)C1CCC(=O)N(CCc2cccc(F)c2)C1 (stereo not given) -4.4%, Cc1cc(C)c2c(Cn3ccnc3)cc(=O)oc2c1 -7%, CC1C(=O)C(C)C(c2ccc(O)cc2)NC1c1ccc(O)cc1 (stereo not given) 4.6%, Cc1ccc(S(=O)(=O)Nc2ccc(F)c(S(=O)(=O)N3CCOCC3)c2)cc1 -6.7%, NC(=O)c1nsc(C(=O)N(CC(=O)NCc2ccc(F)cc2)Cc2ccco2)c1N -10.8%, O=C(Nc1cc(S(=O)(=O)N2CCOCC2)ccc1OCC(F)(F)F)c1ccc(N2CCCC2=O)cc1 2.5%, O=C(CSc1nccn1-c1cccc(F)c1)NC1CCCC1 2.7%, COc1ccc(C(C(=O)NC(C)(C)C)N(C(=O)Cn2nnc3ccccc32)c2ccc(C(C)=O)cc2)cc1O (stereo not given) -15.8%, CCOC(=O)Cc1csc(NC(=O)CN(C)S(=O)(=O)c2ccc3c(c2)CCC(=O)N3)n1 -6.4%, COc1cccc(-n2c(=O)c3c(C)c(C(=O)N(C)C)sc3n(CC(=O)NCCc3ccc(OC)c(OC)c3)c2=O)c1 -1.6%, O=C(COC(=O)Cc1c[nH]c2ccccc12)NCCc1ccccc1 14.4%, CCN(C(=O)COC(=O)Cc1c(F)cccc1Cl)c1c(N)n(Cc2ccccc2)c(=O)[nH]c1=O -9.2%, CSc1ccc(S(=O)(=O)Nc2cccc(F)c2)cc1 7%, O=C(CNC(=O)c1n[nH]c2ccccc12)Nc1cc(Cl)ccc1Cl -16.2%, O=C(/C=C/c1cccc(C(F)(F)F)c1)N1CCN(c2ccccn2)CC1 -1.3%, CCOC(=O)N1CCN(S(=O)(=O)c2cc3c(cc2C)NC(=O)CO3)CC1 -3.7%, CSc1ccc(CNC(=O)c2ccc(NC(=O)C3=CSCCO3)cc2)cc1 17.2%, Cc1ccc(C(=O)N(CC(=O)NC2CCCC2)c2ccc(F)cc2)s1 -20.5%, CCOC(=O)c1ccc(NC(=O)CCn2c(=O)oc3ccccc32)cc1 -9.6%, CCn1nnnc1SCC(=O)c1ccc(C)cc1C -4%, COC(=O)NNC(=O)C1CCC(C)CC1 (stereo not given) -0.3%, Cc1ccc(Cl)c(OCC(=O)N2CCc3ccccc3C2)c1 -20.2%, Oc1ccc(CNc2ccccc2O)cc1 -0.8%, Cc1cc(C(F)F)nn1CC(=O)NC1CCCCCC1 14%, COC(=O)C(C)Sc1ccc2nnc(-c3cccc(F)c3)n2n1 (stereo not given) -8.4%, Cc1cccc(-c2nnc(SCC(=O)O)n2Cc2ccccc2)c1 -16.7%, Cc1ccn2c(=O)c(C(=O)NCCC3=CCCCC3)c(O)nc2c1 6.8%, O=C(NCc1ccc2c(c1)OCO2)C1CCCN(S(=O)(=O)c2cccs2)C1 (stereo not given) 17.9%, CCCCC(=O)Nc1ccccc1N1CCN(c2ccc(F)cc2)CC1 -6.3%, COc1ccc(-c2nc3cc(C)ccn3c2NC2CCCCC2)cc1SC1CCCCC1 18.9%, O=C(CSc1nnc(CNC(=O)c2ccc(F)cc2)o1)Nc1ccc2c(c1)OCO2 -13.1%, CC(C)(C)OC(=O)N1CCC(NC(=O)c2[nH]cnc2C(=O)N[C@@H](Cc2ccccc2)C(=O)OCc2ccccc2)CC1 -35.2%, CC1(C)O[C@@H]2[C@H](O1)[C@@H](COS(=O)(=O)O)O[C@H]2n1cnc2c(=O)[nH]cnc21 -9%, COc1cccc(CNC(=O)C2CC(=O)N(C3CCCCCCC3)C2)c1 (stereo not given) -15%, Cc1ccc(Cn2c(=N)c(S(=O)(=O)c3ccc(C)cc3)cc3c(=O)n4ccccc4nc32)cc1 -7.4%, Cc1sc2ncn(CC(=O)NCCN(C)C)c(=O)c2c1S(=O)(=O)N1CCC(C)CC1 10.2%
